Screens (PubChem)
Rows were chosen to be rich in hits. Some 21% of all compounds tested hit in one or more screens of this group.
MRP1 act: activators of MRP-1; H69AR cells + doxorubicin, viability rescue, CellTiter-Glo; viability increase, % at 10 µM; 140,000 tested, 0.61% active;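 active means viability gain under doxorubicin at or above a set limit, the compound median plus 3 SD, cut at about 4.7% in these data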;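 further: MRP-1 overexpressing cells given doxorubicin 25 µM after compound pretreatment; 18-22 h compound pretreatment then 72 h with doxorubicin before readout; 0% = doxorubicin-only wells and 100% = vehicle-treated cells without doxorubicin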
CYP2C19 act: cytochrome P450 2C19 (human) activation | P33261 | recombinant CYP2C19, luciferin-H EGE luminescence; hits give high values; 0 = fully inhibited enzyme, 1 = untreated enzyme | activation factor at 5 µM | 96,000 tested, under 10 active;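 active means activation factor of at least 2 at 5 µM in the primary screen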;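 further: 0 = wells with 2.5 mM tranylcypromine and 1 = vehicle-only wells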
CYP2C19 inh: human CYP2C19 inhibition; 96,000 tested, 21% active; CYP2C19 Supersomes, luciferin-H EGE luminescence, 30 min; inhibition, % at 5 µM; AID 778;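 active means CYP2C19 inhibition above a set limit at 5 µM in the primary screen, cut at about 50% in these data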;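 further: plate controls were negative control wells for no effect and 2.5 mM tranylcypromine positive control for full effect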
CYP2C9 inh: blocks human cytochrome P450 2C9 | inhibition, % at 5 µM | 96,000 tested, 20% active | CYP2C9 Supersomes, luciferin-H conversion, luminescence | P11712;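 active means blocking of liver enzyme CYP2C9 beyond about 50% at 5 µM, limit read from the data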
Target sequence (P11712 whole entry, looked up): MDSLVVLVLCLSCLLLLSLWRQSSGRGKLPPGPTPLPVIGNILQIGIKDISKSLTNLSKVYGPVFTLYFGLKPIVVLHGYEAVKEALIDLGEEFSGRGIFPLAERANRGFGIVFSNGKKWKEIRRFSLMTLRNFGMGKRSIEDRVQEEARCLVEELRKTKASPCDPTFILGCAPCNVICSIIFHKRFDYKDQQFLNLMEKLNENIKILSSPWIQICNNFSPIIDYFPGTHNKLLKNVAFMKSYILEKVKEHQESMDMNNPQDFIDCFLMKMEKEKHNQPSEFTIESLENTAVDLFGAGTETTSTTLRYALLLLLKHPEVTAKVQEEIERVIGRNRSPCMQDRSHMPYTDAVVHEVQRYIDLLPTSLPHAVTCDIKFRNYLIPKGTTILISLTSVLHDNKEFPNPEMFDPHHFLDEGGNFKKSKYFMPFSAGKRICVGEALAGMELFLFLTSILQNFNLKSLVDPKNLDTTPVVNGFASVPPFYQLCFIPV
MRP resist rev: compounds reversing MRP-mediated drug resistance. H69AR cells + 2 uM doxorubicin, CellTiter-Glo, 72 h. differential viability (reversal), % at 10 µM. 85,000 tested, 0.04% active;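 active means viability drop by adding the cancer drug above about 55%, with treated viability meeting a 40% cutoff, limit read from the data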;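 further: viability without doxorubicin minus viability with 2 µM doxorubicin for each compound; larger differential means the compound sensitizes cells more to doxorubicin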
CYP2C9 activ: CYP2C9 (human) activation; P11712; recombinant CYP2C9, luciferin-H conversion, luminescence; hits give high values; factor 1 = untreated enzyme, 0 = blocked; activation factor at 5 µM; 96,000 tested, 1.4% active;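 active means activation factor of 2 or more for CYP2C9 at a 5 µM dose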;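 further: 0 = sulfaphenazole-blocked wells and 1 = vehicle-only wells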
Active calls of the source: *; nt = no result given.

SMILES	MRP1 act	CYP2C19 act	CYP2C19 inh	CYP2C9 inh	MRP resist rev	CYP2C9 activ
NNC(=O)c1cccc(COc2cccc(Br)c2)c1	0.5	0	98.4*	68.4*	nt	0.3
Cn1cnnc1SCC(=O)Nc1ccc2nc(SCc3cccc4ccccc34)sc2c1	0.4	0.4	58.6*	38.4	-19.1	0.6
Cc1nc(NC(=O)c2ccccc2)sc1-c1csc(NCc2ccccc2)n1	-0.8	0.5	51.1*	65.6*	-11.8	0.3
COc1ccc(C2C(C(C)=O)=C(O)C(=O)N2CCc2c[nH]c3ccccc23)cc1OC (stereo not drawn)	0.5	1	-3.7	88.9*	19.2	0.1
COc1ccccc1N1CCN(C(=O)c2ccc3nc(-c4ccco4)c(-c4ccco4)nc3c2)CC1	-1.5	nt	nt	nt	21.9	nt
CCCC(=O)c1c[nH]c(C(=O)NCCc2ccccn2)c1	-2.0	1	-3.0	0.8	nt	1
COc1ccccc1-c1noc(CCC(=O)Nc2cccc(C)c2)n1	-2.1	0.3	74.2*	42.2	17.3	0.6
COc1ccc(CCN(C(=O)c2cccc(F)c2)C2CC(=O)N(c3ccc(OC)cc3)C2=O)cc1 (stereo not drawn)	0.1	0.3	67.4*	53.3*	nt	0.5
Cc1ccc(NC(=O)CN(C)S(=O)(=O)c2ccc(Br)s2)cc1F	-0.8	nt	nt	nt	nt	nt
N#CC1=C(N)OC2=C(C(=O)CCC2)[C@]12C(=O)N(CC(N)=O)c1ccccc12	0.9	1	4.4	22.4	15.3	0.8
COc1ccc(OC)c(S(=O)(=O)N(C)CC(=O)N2CCN(c3ccc(F)cc3)CC2)c1	0.7	0.8	19.7	46.6	16.3	0.5
Cc1ccc(N(C(C)C(=O)Nc2ccc(S(=O)(=O)N3CCOCC3)cc2)S(C)(=O)=O)cc1C (stereo not drawn)	-1.8	0.6	36.1	89.2*	-5.7	0.1
N#CCCn1nc(-c2ccc([N+](=O)[O-])cc2)cc1Nc1ccccc1NC(=O)C(F)(F)F	-3.0	nt	nt	nt	nt	nt
C[C@@]12CC(=O)NC1N(C(=O)c1cccc(C(F)(F)F)c1)C(c1ccccc1O)C2 (stereo partly drawn)	-3.7	0.4	55.6*	69.1*	6.5	0.3
O=C(CSc1cccc(C(F)(F)F)c1)N1CCN(S(=O)(=O)c2ccccc2)CC1	-0.2	0.4	59.3*	10.0	8.2	0.9
CCOc1cccc2sc(Nc3nc4ccc(NC(C)=O)cc4s3)nc12	-2.1	nt	nt	nt	nt	nt
COc1ccccc1C1CN=NC12CCCc1ccccc1C2=O (stereo not drawn)	-0.7	0.3	71.4*	51.2*	nt	0.5
O=C(CSc1nc(-c2ccc(F)cc2)cc(C(F)(F)F)n1)NCc1ccco1	-3.7	nt	nt	nt	8.7	nt
CCOC(=O)c1ccc(NC(=O)Nc2ccc3c4c(cccc24)C(=O)N3CC)cc1	-1.3	1	3.1	-3.6	nt	1
CC1=C(C(=O)OC2CCCCCCC2)C(c2cc3c(cc2Br)OCO3)CC(=O)N1 (stereo not drawn)	-6.6	0.2	75.3*	84.7*	3.8	0.2
O=C(CSCc1ccc(Cl)cc1)NCc1ccc2c(c1)OCO2	-0.5	0.7	31.6	99.8*	9.3	0
COc1ccccc1CNC(=O)c1ccc(NS(C)(=O)=O)cc1	-2.3	1.2	-16.1	-95.5	0.3	2*
Cc1ccc(-c2nnn(CC(=O)N(c3ccccc3)C(C(=O)NCC3CCCO3)c3ccc(Cl)cc3)n2)cc1 (stereo not drawn)	1.0	0.4	61.9*	87.6*	nt	0.1
C=CCn1c(C)cc(C(=O)COc2nncc3ccccc23)c1C	0.2	0.4	61.1*	-103.0	-20.9	2*
Cc1[nH]c(=O)[nH]c(=O)c1S(=O)(=O)N1CCCC(C(=O)NCc2ccccc2Cl)C1 (stereo not drawn)	-1.0	nt	nt	nt	nt	nt
SMILES	MRP1 act	CYP2C19 act	CYP2C19 inh	CYP2C9 inh	MRP resist rev	CYP2C9 activ
Cc1cc(C)n(-c2nc3ccccc3nc2N2CCCC2)n1	-1.8	0.6	39.7	17.7	-4.6	0.8
O=C(COc1ccc2ccccc2c1)N/N=C/C1CC=CCC1 (stereo not drawn)	-2.5	nt	nt	nt	nt	nt
COc1cc(C#N)ccc1OCC(=O)c1ccc2c(c1)OCCO2	-2.7	0.4	62.0*	-6.0	0.9	1.1
Cc1ccc(S(=O)(=O)N2CCN(C(=O)c3cc4c(C)nn(-c5ccccc5)c4s3)CC2)cc1	-1.6	1	2.0	44.1	-16.4	0.6
O=C1C2CCCN2C(c2ccc(Br)cc2)N1c1ccc(F)cc1 (stereo not drawn)	-1.5	0.3	66.4*	20.7	10.2	0.8
Cc1nc(NC(=O)c2ccccc2)sc1-c1csc(NCCc2ccccc2)n1	-2.4	0.5	48.1	77.7*	-16.1	0.2
CCN(CC)S(=O)(=O)c1ccc2oc(SCC(=O)NCc3ccccc3)nc2c1	0.0	0	97.2*	90.3*	3.6	0.1
S=c1[nH]cc(-c2ccccc2)n1-c1ccccc1	0.4	0.2	79.1*	78.4*	nt	0.2
CCCCOc1ccccc1Cn1c(=O)oc2ccc(C)cc21	-0.8	0.1	86.8*	87.7*	nt	0.1
Clc1ccccc1C(c1nnnn1Cc1ccco1)N1CCN(Cc2ccco2)CC1 (stereo not drawn)	0.2	0	96.5*	16.7	-6.5	0.8
CCc1cccc(CC)c1NC(=S)NC(C)c1ccccc1 (stereo not drawn)	-3.4	nt	nt	nt	nt	nt
Cc1ccc2nc(-c3cccc(NS(C)(=O)=O)c3)cc(-c3ccccc3)c2c1	-1.8	nt	nt	nt	nt	nt
O=C(N/N=C/c1cc(Br)c(Br)o1)c1cccnc1	-1.7	nt	nt	nt	nt	nt
COC(=O)c1ccccc1NC(=O)CN1CCC(NC(=O)c2ccc(C)cc2)CC1	-2.7	0.1	87.7*	67.2*	-0.8	0.3
Cc1ccc(NC(=S)NC(NC(=O)c2ccccc2C)C(Cl)(Cl)Cl)c(C)c1 (stereo not drawn)	-3.0	0.8	15.1	73.1*	nt	0.3
COc1cc(NC(=O)COC(=O)/C=C/c2c(C)nn(-c3ccc(F)cc3)c2Cl)cc(OC)c1	-2.5	nt	nt	nt	nt	nt
COc1cc(C2C(N3C(=O)c4ccccc4C3=O)C(=O)N2c2cccc(C)c2)cc(OC)c1OC (stereo not drawn)	-2.4	nt	nt	nt	nt	nt
CCOC(=O)C1CCCN(C(=O)C2CCN(S(=O)(=O)c3cccs3)CC2)C1 (stereo not drawn)	-1.3	0.2	75.1*	64.0*	9.5	0.4
O=C(NC12CC3CC(CC(C3)C1)C2)N1CCC(n2nnc3ccccc32)CC1	-0.2	0.2	78.3*	6.1	17.8	0.9
CCN(CC)CCC(=O)Nc1ccc2c(c1)N(C(=O)CN(CC)CC)c1ccccc1CC2	-3.6	0.9	5.2	6.6	-18.0	0.9
CCn1nc(C(=O)OCC(=O)c2cc(C)n(Cc3cccs3)c2C)c2ccccc2c1=O	-0.4	0.2	79.9*	39.6	-19.4	0.6
O=C(N/N=C/c1cccs1)C1COc2ccccc2O1 (stereo not drawn)	-1.0	0.2	82.3*	44.7	-33.0	0.6
COCCSc1ccccc1C(=O)NCCCn1ccnc1	-2.6	0.3	68.1*	32.8	nt	0.7
CCc1nc(Nc2ccc3c(c2)OCO3)c2oc3ccccc3c2n1	-1.4	0.5	51.3*	75.0*	nt	0.3
COc1cccc(CNC(=O)CCNS(=O)(=O)c2cccs2)c1	-2.9	0.1	90.1*	5.8	9.5	0.9
Cc1cc(C(=O)CSc2nc3ccccc3[nH]2)c(C)n1C	-3.5	0.1	87.1*	60.3*	8.5	0.4
COc1cccc(C2CC(C(F)(F)F)n3ncc(C(=O)NCc4ccco4)c3N2)c1 (stereo not drawn)	-2.7	0.3	66.9*	82.6*	14.9	0.2
CCCCSC1=C(C#N)C(c2ccccc2C)C(C(=O)OCC)C(=O)N1 (stereo not drawn)	-4.9	0.4	60.9*	66.4*	-13.6	0.3
